In the supplement of paper PMC4894684:
Structures can show the parent of a compound that is named as a salt. ± gives the standard deviation of the averaged measurements.

These molecules were tested on Toxoplasma gondii RH (in HFF) (assay: parasite growth relative to the screen mean (all compounds = 100%); higher = less inhibition of parasite growth). Details: 5 µM; 72 h; oxygen 21 %.
Outline: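 Parasite growth was reported relative to the screen mean. In that scale, the mean of all compounds equals 100%, and values are averaged over two screens. Compounds from 10 mM DMSO stocks were pin-transferred to 5 µM final onto confluent human foreskin fibroblasts in 96-well plates, infected within 2 h with RH β-Gal–GFP Toxoplasma (MOI 1:5) and grown 72 h at 21% O2, with parasite number read by a CPRG β-Gal assay against in-plate standard curves. Uninfected host-cell viability was checked with CellTiter-Blue.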

Question: Which parasite growth does the source give for `Cc1ccc(NC(=O)c2cccc(N(C)C)c2)cc1NC(=O)c1ccc(O)cc1` here?
Answer: 141 ± 7.3%

Question: With `O=c1[nH]c2cc(C(F)(F)F)c(N3CCOCC3)cc2n(CP(=O)(O)O)c1=O` as the molecule, how does the parasite growth read?
Answer: 118 ± 4%

Question: Which parasite growth does the source give for `COc1ccc(CC(C)NCC(O)c2ccc(O)c(NC=O)c2)cc1` (stereo not drawn) [Formoterol hemifumarate] here?
Answer: 126 ± 5.6%

Question: With `CC(C)NCC(O)c1ccc(NS(C)(=O)=O)cc1` (stereo not drawn) [Sotalol hydrochloride] as the molecule, how does the parasite growth read?
Answer: 108 ± 6.9%

Question: How did the parasite growth turn out when `O=C(c1ccc(Nc2nccc(-c3cc4ccccc4s3)n2)cc1)N1CCC(N2CCCC2)CC1` was run?
Answer: < 0%

Question: Which parasite growth does the source give for `CC(=O)O[C@@H]1C[C@H]2C(C)(C)C(=O)C=C[C@]2(C)[C@H]2CC[C@@]3(C)[C@H](c4ccoc4)OC(=O)[C@H]4O[C@]43[C@@]21C` [Gedunin] here?
Answer: 62.3 ± 9.6%

Question: `COC(=O)C1=C(C)NC(C)=C([N+](=O)[O-])C1c1ccccc1C(F)(F)F` (racemic) was tested. Which parasite growth did it give?
Answer: 167 ± 8.8%

Question: Which parasite growth does the source give for `COc1cccc2c1C(=O)c1c(O)c3c(c(O)c1C2=O)C[C@@](O)(C(=O)CO)C[C@@H]3O[C@H]1C[C@H](N)[C@H](O)[C@H](C)O1` [Doxorubicin hydrochloride] here?
Answer: 18.4 ± 7.7%

Question: With `CN[C@H]1CC[C@@H](c2ccc(Cl)c(Cl)c2)c2ccccc21` [Sertraline hydrochloride] as the molecule, how does the parasite growth read?
Answer: 29.3 ± 4.4%

Question: Which parasite growth does the source give for `N=C(CC(O)COc1ccccc1-c1ccccc1)N1CCCCC1` (stereo not drawn) here?
Answer: 95.8 ± 34%

Question: How did the parasite growth turn out when `O=c1nc2ccccc2c2n1CC(CN1CCN(c3ccccc3)CC1)N2` (stereo not drawn) was run?
Answer: 120 ± 2.4%

Question: How did the parasite growth turn out when `Nc1nc(Cl)nc2c1ncn2[C@@H]1O[C@H](CO)[C@@H](O)[C@@H]1F` [Clofarabine] was run?
Answer: 67.9 ± 2.8%

Question: `COc1ccc2c3c1O[C@H]1C[C@@H](O)C=C[C@@]31CCN(C)C2` [Galanthamine hydrobromide] was tested. Which parasite growth did it give?
Answer: 138 ± 30%

Question: `COC(=O)[C@H]1[C@H]2C[C@@H]3c4[nH]c5cc(OC)ccc5c4CCN3C[C@H]2C[C@@H](OC(=O)c2cc(OC)c(OC)c(OC)c2)[C@@H]1OC` [Reserpine] was tested. Which parasite growth did it give?
Answer: 78.4 ± 47%

Question: `C[C@@]1(O)[C@H](O)[C@@H](CO)O[C@H]1n1cnc2c(NC3CCCC3)nc(Cl)nc21` was tested. Which parasite growth did it give?
Answer: 85.3 ± 39%

Question: How did the parasite growth turn out when `C#CCN1C(C)=C(C(=O)OC)C(c2cccc([N+](=O)[O-])c2)C(C(=O)OCC)=C1C` (stereo not drawn) was run?
Answer: 157 ± 2.2%

Question: How did the parasite growth turn out when `CC#CCOC(=O)c1c(C)nc2sc3c(c2c1N)CCC(O)C3` (stereo not drawn) was run?
Answer: 117.8 ± 0.28%

Question: Which parasite growth does the source give for `O=C1CCc2c(ccc3ccccc23)O1` [Splitomicin] here?
Answer: 149 ± 2.2%

Question: With `c1ccc(C(NCCNC(c2ccccc2)c2ccccc2)c2ccccc2)cc1` [AMN 082 dihydrochloride] as the molecule, how does the parasite growth read?
Answer: 35.1 ± 15%

Question: Which parasite growth does the source give for `COC(=O)[C@@H]1CC2=CC(=O)CC[C@]2(C)[C@@]23O[C@@H]2C[C@@]2(C)[C@@H](CC[C@@]24CCC(=O)O4)[C@H]13` [Eplerenone] here?
Answer: 132 ± 22%

Question: Which parasite growth does the source give for `N=C(N)SCCc1ccc(OCc2ccc([N+](=O)[O-])cc2)cc1` [KB-R7943 mesylate] here?
Answer: < 0%

Question: `CN(C)C(=O)n1nnnc1Cc1ccc(-c2ccccc2)cc1` was tested. Which parasite growth did it give?
Answer: 84.9 ± 38%

Question: `O=C(c1ccc(F)cc1)C1CCN(CCn2c(=S)[nH]c3ccccc3c2=O)CC1` [Altanserin hydrochloride] was tested. Which parasite growth did it give?
Answer: 135 ± 6.3%

Question: For `CC[N+](CC)(CC)CCOc1ccc(/C=C/c2ccccc2)cc1`, which parasite growth is on record?
Answer: 99.2 ± 19%

Question: Which parasite growth does the source give for `Oc1ccc(C2CNCCc3c2cc(O)c(O)c3Cl)cc1` (stereo not drawn) [Fenoldopam hydrochloride] here?
Answer: 105 ± 14%

Question: With `O=[N+]([O-])c1cccc2c(Br)[nH]nc12` [3-Bromo-7-nitroindazole] as the molecule, how does the parasite growth read?
Answer: 123 ± 5.8%

Question: For `COc1cc2ncnc(Nc3ccc(Cl)cc3F)c2cc1OC`, which parasite growth is on record?
Answer: 28.9 ± 13%

Question: `O=S(=O)(c1cccc2cnccc12)N1CCCNCC1` [Fasudil hydrochloride] was tested. Which parasite growth did it give?
Answer: 90.6 ± 21%

Question: With `CCOC(=O)N1CCC(=C2c3ccc(Cl)cc3CCc3cccnc32)CC1` [Loratidine] as the molecule, how does the parasite growth read?
Answer: 112 ± 4.8%

Question: How did the parasite growth turn out when `CCCCCCN(CCCCCC)C(=O)Cc1c(-c2ccc(Cl)cc2)[nH]c2ccc(Cl)cc12` was run?
Answer: 175 ± 22%

Question: For `CC(C)(C)c1ccc(S(=O)(=O)/C=C/C#N)cc1`, which parasite growth is on record?
Answer: 127 ± 30%

Question: With `COC(=O)C1=C(C)NC(C)=C(C(=O)OCCSc2ccccc2)C1C` (stereo not drawn) as the molecule, how does the parasite growth read?
Answer: 146 ± 12%

Question: How did the parasite growth turn out when `O=c1c(O)c(-c2ccc(O)cc2)oc2cc(O)cc(O)c12` [Kaempferol] was run?
Answer: 155 ± 7.1%

Question: How did the parasite growth turn out when `Cc1cccc(CCN2CCC(C(=O)c3ccc(NS(C)(=O)=O)cc3)CC2)n1` [E-4031 dihydrochloride] was run?
Answer: 150 ± 13%

Question: `CC(C)(C)c1ccc(/C=C/C(=O)Nc2ccc3c(c2)OCCO3)cc1` was tested. Which parasite growth did it give?
Answer: 133.4 ± 1%

Question: With `C=C1C(=O)O[C@H]2[C@H]1CC/C(C)=C/CC[C@@]1(C)O[C@@H]21` [Parthenolide] as the molecule, how does the parasite growth read?
Answer: 87.7 ± 4.2%

Question: Which parasite growth does the source give for `COc1cc2ncnc(Nc3ccc(F)c(Cl)c3)c2cc1OCCCN1CCOCC1` [Iressa] here?
Answer: 99 ± 20%

Question: `COc1ccc2[nH]c([S+]([O-])Cc3ncc(C)c(OC)c3C)nc2c1` (stereo not drawn) [Omeprazole] was tested. Which parasite growth did it give?
Answer: 178 ± 7.3%
